Source: PubChem BioAssay AID588358 (NMMLSC, 2011)
Screen size: about 310,000 compounds; about 1,500 (0.48%) were called active.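 The calls were made as follows: active = binding more than 3 SD below its plate's average and above zero; inconclusive = below that plate limit but binding exactly zero; inactive = the rest.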 Only a selection was taken, and actives are over-represented in it overall.

These compounds were tested against Desmoglein-3 (Homo sapiens) (UniProt P32926) (assay: blockers of anti-DSG3 scFv binding – biochemical, bead-based, flow cytometry, scFv-GFP, primary screen (AID 588358;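 also: hits lower antibody fragment binding to DSG3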)). Conditions: DSG3-coupled beads, at 10 µM, stronger effect = lower value.
Desmoglein-3 (Homo sapiens), sequence (P32926 whole entry, looked up, the tested form may be a part): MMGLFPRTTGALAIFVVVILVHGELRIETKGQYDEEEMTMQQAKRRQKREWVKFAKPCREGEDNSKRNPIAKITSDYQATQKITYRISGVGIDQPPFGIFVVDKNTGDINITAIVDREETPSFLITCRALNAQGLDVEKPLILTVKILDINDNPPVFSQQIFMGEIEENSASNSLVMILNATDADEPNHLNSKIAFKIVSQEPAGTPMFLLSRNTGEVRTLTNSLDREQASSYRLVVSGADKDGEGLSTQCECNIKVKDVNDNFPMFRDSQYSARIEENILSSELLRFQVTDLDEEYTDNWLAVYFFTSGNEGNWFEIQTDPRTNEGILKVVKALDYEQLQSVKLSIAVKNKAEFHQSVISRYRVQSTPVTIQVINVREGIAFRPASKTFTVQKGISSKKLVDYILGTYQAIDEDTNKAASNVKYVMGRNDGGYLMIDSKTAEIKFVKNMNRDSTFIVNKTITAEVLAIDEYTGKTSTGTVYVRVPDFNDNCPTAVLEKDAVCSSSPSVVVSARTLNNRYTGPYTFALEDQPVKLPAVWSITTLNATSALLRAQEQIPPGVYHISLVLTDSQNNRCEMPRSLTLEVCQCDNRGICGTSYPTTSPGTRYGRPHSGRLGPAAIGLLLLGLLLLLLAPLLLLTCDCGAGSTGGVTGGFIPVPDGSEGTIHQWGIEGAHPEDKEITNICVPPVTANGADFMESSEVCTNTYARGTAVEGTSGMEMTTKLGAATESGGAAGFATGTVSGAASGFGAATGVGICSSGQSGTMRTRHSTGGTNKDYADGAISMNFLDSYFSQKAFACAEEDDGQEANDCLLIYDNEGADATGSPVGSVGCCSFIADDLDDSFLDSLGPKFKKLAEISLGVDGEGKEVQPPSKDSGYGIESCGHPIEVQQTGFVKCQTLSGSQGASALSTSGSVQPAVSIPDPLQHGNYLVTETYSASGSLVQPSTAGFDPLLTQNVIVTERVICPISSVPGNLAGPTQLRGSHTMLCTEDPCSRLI

Binding (percent of control), inactive:
Cc1cccc(NC(=O)c2sc3nc(N4CCOCC4)c4c(c3c2N)CCCC4)c1 94.3%
COc1cccc(/C=C2\SC(=S)N(CCCC(=O)N3CCOCC3)C2=O)c1 99.8%
COc1ccc(NC(=O)C2CCC(CNC(=O)[C@@H]3Cc4ccccc4CN3)CC2)cc1 (stereo not given in full) 104%
Cn1nc(N)c2ncc(C(Cl)(Cl)Cl)nc21 100%
Cc1ccc(S(=O)(=O)/N=C2\C=C(NS(=O)(=O)c3ccc(C)cc3)C(=O)c3ccccc32)cc1 97.2%
CC1=C(C(=O)Nc2cccc(C(=O)NCC(C)c3ccccc3)c2)SCCO1 (stereo not given) 106%
COc1ccc(C(=O)CCC(=O)Nc2ccc(Cl)cc2)cc1 102%
CCN(CC(=O)Nc1ccc(NC(C)=O)cc1)C(=O)C1CC(=O)N(c2ccc3c(c2)OCCO3)C1 (stereo not given) 102%
COCC1CCCCN1C(=O)c1cc(COc2ccc(C)c(C)c2)on1 (stereo not given) 101%
Nc1nc(SCC(=O)N2CCN(S(=O)(=O)c3ccc(Cl)cc3)CC2)n[nH]1 104%
CC(C)N=C1CCCC1C(=S)SSC(=S)C1CCCC1=NC(C)C (stereo not given) 102%
COc1ccc([C@H]2N[C@]3(CCCN(CC4CCCCC4)C3=O)[C@H]3C(=O)N(C)C(=O)[C@@H]23)cc1 106%
COc1ccc(Cl)cc1NC(=O)CN(C)C(=O)c1cn(-c2ccccc2)nc1-c1cccs1 112%
Cc1ccc(NS(=O)(=O)c2ccc(-c3ccc(=O)[nH]n3)o2)c(C)c1 102%
O=C(c1cc(-c2ccc(O)cc2)on1)N1CCOCC1 104%
Cc1ccc(CCNC(=O)CN2C(=O)CSc3ccc(S(=O)(=O)N4CCOCC4)cc32)cc1 100%
CC1(C)CN(Cc2cccnc2)C(=O)[C@H]1CC(=O)Nc1ccc(Br)cc1 96.8%
Cc1ccc(-c2ccc(CN3C(C)C(=O)N(Cc4cn(CCC5OCCCO5)nn4)CCS3(=O)=O)cc2)cc1 (stereo not given) 104%
CN(CC(=O)Nc1ccc(N2CCOCC2)cc1)CC(=O)Nc1ccccc1[N+](=O)[O-] 116%
CCOC(=O)C(C(=O)c1ccccc1)C(c1ccccc1)c1nccc2ccccc12 (stereo not given) 108%
COc1cc(NC(=O)C2=C(C)OCCS2)c(Cl)cc1C(=O)NCCCN1CCCC(C)C1 (stereo not given) 105%
COc1ccc(N(CC(=O)NCCSCc2cccc(Cl)c2)S(C)(=O)=O)cc1 104%
COc1cc(C(=O)N2CCOC23CCN(Cc2ccccc2)CC3)cc(OC)c1OC 108%
CC1CCN(S(=O)(=O)c2ccc(S(=O)(=O)NCc3cccnc3)cc2)CC1 94.4%
COC(=O)c1ccc(/C=N/NC(=O)C(=O)N2CCCCCC2)cc1 102%
Cc1ccc(C(=O)OCC(=O)NC2CCCCCCC2)cc1C 97%
CCOC(=O)C1CCN(C(=O)/C=C/c2cc(OC)c(OC)c(OC)c2)CC1 101%
CCOC(=O)c1cnn2c(SC)ncnc12 105%
CC(=O)Nc1ccc(C=Cc2ccc([N+](=O)[O-])cc2)cc1 101%
O=C(O)c1ccc(NN=CC2=C(N3CCOCC3)/C(=C/c3ccccc3)CC2)cc1 109%
CNC(=O)c1ccc(CN(C)C(=O)c2cc(C3CC3)nc3c2cnn3C(C)C)cc1 105%
C=CCn1c(C)cc(C2=NNC(=NCC)SC2)c1C 80.2%
CCCCCCCCC(=O)NCCOc1ccccc1 96.9%
CN1CCN(c2ccncc2S(=O)(=O)N2CCCC2)CC1 102%
O=C(CSc1ccccn1)N1CCN(S(=O)(=O)c2ccc(Cl)cc2)CC1 96.2%
CCOC(=O)c1sc(NC(=O)c2sc(C)nc2C)nc1C 96.7%
Cc1ccc(-c2nn(-c3ccccc3)cc2/C=C2\SC(=S)N(CCCCCC(=O)O)C2=O)o1 93.2%
Cc1ccnc(SC2CC(=O)N(c3ccccc3)C2=O)n1 (stereo not given) 95.7%
C(=N\N1CCN(c2ccccn2)CC1)/C1=C(N2CCOCC2)C(=C/c2ccccc2)/CC1 109%
Cc1ccc(S(=O)(=O)c2nc(NCCCn3ccnc3)sc2Cl)cc1 98.5%
O=C(Cc1ccc([N+](=O)[O-])cc1)NCCS(=O)(=O)N1CCN(c2ccccc2)CC1 97.2%
C[C@@H]1CN([C@@H](C)CO)C(=O)c2cc(Br)cnc2O[C@H]1CN(C)Cc1ccc(-c2ccccc2)cc1 101%
COc1ccc(C(C)(C)C)cc1NC(=O)CN(C)C1=NS(=O)(=O)c2ccccc21 104%
Cc1ccc(/C=N/NC(=O)c2cc3ccccc3cc2O)o1 111%
O=C(c1cc(-c2ccc(F)cc2)on1)N1CCN(c2ccc(F)cc2)CC1 91%
Cc1cccc(NC(=O)CSCC(=O)Nc2nnc(C3CC3)s2)c1 105%
Cc1ccc(S(=O)(=O)N2C[C@H]3n4c(=O)ccc(=O)n4C[C@H](OC(=O)NC4CCCC4)[C@@]3(O)C2)cc1 103%
CC(C)(C)C(=O)OCc1nc(-c2ccc(O)c(O)c2)cs1 103%
Cc1nn(CC(=O)Nc2ccc(F)cc2)c(=O)c2ccccc12 105%
OCC1OC(n2cnc3c(N4CCCC4)ncnc32)C(O)C1O (stereo not given) 102%
CCCCN(C(C)=O)c1ccc2c(c1)C1CC2CCN1Cc1ccccc1 (stereo not given) 101%
O=C(COC(=O)/C=C/c1ccc(Cl)cc1)NC1CCS(=O)(=O)C1 (stereo not given) 107%
COc1cccc(-c2nc(CS(=O)CC(=O)NCc3ccc(F)cc3)c(C)o2)c1 (stereo not given) 93.3%
CCc1ccccc1NC(=O)CN1CCN(C(=O)c2cc(C3CC3)nn2-c2ccccc2)CC1 106%
O=c1ccc(-c2ccc(S(=O)(=O)Nc3ccccc3)o2)n[nH]1 110%
COc1ccc(-c2nn(-c3ccccc3)cc2/C=C2/SC(=S)N(CCCC(=O)O)C2=O)c(C)c1 104%
CC1(c2cccc(Br)c2)NC(=O)N(CC(=O)NCCC2=CCCCC2)C1=O (stereo not given) 99.5%
COc1cccc(OC)c1C(=O)Nc1sc2c(c1C(N)=O)CCCC2 109%
COC(=O)c1ccc(CNC(=O)C2CCC(=O)N(Cc3cccc(F)c3)C2)cc1 (stereo not given) 97%
COc1ccc(CN2C(=O)C(CC(=O)NCc3cccc4ccccc34)CC(C(=O)N3CCOCC3)=C2C)cc1 (stereo not given) 102%
CCOC(=O)C1CCN(C(=O)c2ccc3c(=O)n4nc(Nc5ccccc5CC)sc4nc3c2)CC1 104%
Cc1ccc(OCCNC(=O)CCNS(=O)(=O)c2ccc(Br)cc2)cc1 107%
CCOc1ccc(NC(=O)NNC(=O)c2ccc(Cl)cc2Cl)cc1 103%
NC(=S)NN=Cc1ccc(OC(=O)COc2cc(Cl)c(Cl)cc2Cl)cn1 102%
O=C(CCN1CCCCC1)Nc1ccc(F)c(F)c1 94.7%
O=S(=O)(c1ccc(-c2ccccc2)cc1)N1CCCC1 95.9%
Cc1ccc(C=O)c([B-](F)(F)F)c1 103%
COC(=O)[C@H]1C[C@H](OC(=O)NCc2ccccc2)[C@@]2(O)CN(S(=O)(=O)c3ccc(C)cc3)CC2[C@H]1C(=O)OC (stereo not given in full) 110%
CC1CCCC(NC(=O)COC(=O)c2ccccc2C(=O)N(C)C2CCCCC2)C1C (stereo not given) 98.5%
Cc1ccc(S(=O)(=O)N2CCOCC2)cc1NC(=O)c1ccncc1 96.3%
O=C(NC(Cc1ccccc1)C(=O)N1CCCC(C(F)(F)F)C1)c1ccccc1 (stereo not given) 93.4%
COCOCCn1cc(CN2CCS(=O)(=O)N(Cc3ccc(-c4cccc(N(C)C)c4)cc3)C(CC(C)C)C2=O)nn1 (stereo not given) 101%

Binding (percent of control), active:
CCC(=O)Nc1ccc(Nc2nc(Cl)nc(Nc3ccc(NC(=O)CC)cc3)n2)cc1 81.3%
C/C(=N\NC(=S)Nc1ccc(C)cc1)c1cc2ccccc2o1 83.6%
COc1cc(OC)cc(C(=O)NCCSCc2ccc(Cl)cc2)c1 76.3%
O=S(=O)(c1ccccc1)c1nc(-c2ccccc2F)oc1NCc1cccnc1 91.8%
Cc1coc2c(O)cc3c(c12)OC1(N2CCCCC2)C(=O)NCCCC31 (stereo not given) 62.7%
COC(=O)Cn1c(=NC(=O)c2cc(OC)c(OC)c(OC)c2)sc2cc(OC)ccc21 88.6%
COc1ccc(N2C(=O)CC(SC(C)C)C2=O)cc1 (stereo not given) 68%
Cc1ccc(NC(=O)COc2coc(CN3CCc4ccccc4C3)cc2=O)cc1Cl 85.8%
O=[N+]([O-])c1ccc(N=NNc2ccc([N+](=O)[O-])cc2)cc1 44.4%
COc1ccc(-c2nc(CS(=O)CC(=O)NCc3ccccn3)c(C)o2)cc1 (stereo not given) 17.1%
O=C1Nc2ccc(Br)cc2/C1=N/N=C/C1=C(N2CCOCC2)C(=C\c2ccccc2)/CC1 38.1%
Cc1cccc(C(=O)Nc2nnc(S(=O)(=O)N3CCCCCC3)s2)c1 29.9%
CCOc1ccc(NC(=O)c2nc(SCC)ncc2Cl)cc1 62.8%
COc1ccc(CCNC(=S)N2CCN(S(=O)(=O)c3ccc(F)cc3)CC2)cc1 63.3%
O=C(CSc1ccc(C(F)(F)F)cc1[N+](=O)[O-])NCCOc1ccccc1 87.7%
COc1ccc(-n2cc(CNC3CCOCC3)c(-c3cccc(F)c3)n2)cc1 21.8%
NS(=O)(=O)c1ccc(NC(=O)COC(=O)c2cc3ccccc3oc2=O)cc1 9.15%
O=[N+]([O-])c1c(NCCO)cc(Sc2nc3ccccc3s2)c2nonc12 83.3%
